Results with a measured potency or affinity are listed apart.
Columns and labels:
[1] = system: Klebsiella pneumoniae; conditions: Concentration 32 ug.mL-1; ASSAY_TEST Inhibition of Bacterial Growth; detection method Absorption (OD600); MEDIA CAMHB; plate type 384well; NBS; CORNING #3640; time 18 hr
[2] = system: Candida albicans; conditions: 32 ug/mL
[3] = system: Cryptococcus neoformans; conditions: Concentration 32 ug.mL-1; ASSAY_TEST Inhibition of Fungal Growth; detection method Resazurin; Absorption (OD600-OD570); plate type 384well; NBS; CORNING #3640

Row | Structure (SMILES) | Inhibition [1] | Inhibition [2] | Inhibition [3]
1 | CC(=O)O[C@H]1C[C@@]2(C)C(C[C@@H](O)C3[C@@]4(C)CC[C@@H](OC(=O)CCC(=O)Oc5ccc(CCO[N+](=O)[O-])cc5)[C@@H](C)C4CC[C@@]32C)/C1=C(\CCC=C(C)C)C(=O)OCc1ccccc1 (stereo partly drawn) | -3.54% | -8.49% | -78.97%
2 | CC(=O)O[C@H]1C[C@@]2(C)C(CC(=O)C3[C@@]4(C)CC[C@@H](OC(=O)CCCCCO[N+](=O)[O-])[C@@H](C)C4CC[C@@]32C)/C1=C(\CCC=C(C)C)C(=O)OCc1ccccc1 (stereo partly drawn) | 8.79% | -2.93% | -87.68%
3 | CC(=O)O[C@H]1C[C@@]2(C)C(C[C@@H](O)C3[C@@]4(C)CC[C@@H](O)[C@@H](C)C4CC[C@@]32C)/C1=C(\CCC=C(C)C)C(=O)OCc1ccccc1 (stereo partly drawn) | 15.54% | -0.49% | -62.82%
4 | CC(=O)O[C@H]1C[C@@]2(C)C(C[C@@H](O)C3[C@@]4(C)CC[C@@H](OC(=O)C(N)CC(C)C)[C@@H](C)C4CC[C@@]32C)/C1=C(\CCC=C(C)C)C(=O)OCc1ccccc1 (stereo partly drawn) | 5.15% | 2.67% | -45.25%
5 | CC(=O)O[C@H]1C[C@@]2(C)C(CC(=O)C3[C@@]4(C)CCC(=O)[C@@H](C)C4CC[C@@]32C)/C1=C(\CCC=C(C)C)C(=O)OCc1ccccc1 (stereo partly drawn) | 19.97% | 6.47% | -73.01%
6 | CC(=O)O[C@H]1C[C@@]2(C)C(C[C@@H](O)C3[C@@]4(C)CC[C@@H](OC(=O)c5ccccc5C(=O)OCCc5ccc(OCCO[N+](=O)[O-])cc5)[C@@H](C)C4CC[C@@]32C)/C1=C(\CCC=C(C)C)C(=O)OCc1ccccc1 (stereo partly drawn) | 4.99% | -0.23% | -57.39%
7 | CC(=O)O[C@H]1C[C@@]2(C)C(C[C@@H](O)C3[C@@]4(C)CC[C@@H](OC(=O)c5ccccc5C(=O)Nc5cccc(N)c5)[C@@H](C)C4CC[C@@]32C)/C1=C(\CCC=C(C)C)C(=O)OCc1ccccc1 (stereo partly drawn) | 1.34% | 1.55% | -66.02%
8 | CC(=O)O[C@H]1C[C@@]2(C)C(C[C@@H](O)C3[C@@]4(C)CC[C@@H](O)[C@@H](C)C4CC[C@@]32C)/C1=C(\CCC=C(C)C)C(=O)Oc1ccc(CCO[N+](=O)[O-])cc1 (stereo partly drawn) | 24.64% | 7.08% | -126.19%
9 | CC(=O)O[C@H]1C[C@@]2(C)C(C[C@@H](O)C3[C@@]4(C)CC[C@@H](OC(=O)CO[N+](=O)[O-])[C@@H](C)C4CC[C@@]32C)/C1=C(\CCC=C(C)C)C(=O)OCc1ccccc1 (stereo partly drawn) | 17.67% | 0.87% | -43.62%
10 | CC(=O)O[C@H]1C[C@@]2(C)C(C[C@@H](O)C3[C@@]4(C)CC[C@@H](OC(=O)C(N)C(C)C)[C@@H](C)C4CC[C@@]32C)/C1=C(\CCC=C(C)C)C(=O)OCc1ccccc1 (stereo partly drawn) | 18.28% | 14.4% | 88.23%
11 | CC(=O)O[C@H]1C[C@@]2(C)C(C[C@@H](O)C3[C@@]4(C)CC[C@@H](OC(=O)c5ccccc5C(=O)Nc5ccc(N)cc5)[C@@H](C)C4CC[C@@]32C)/C1=C(\CCC=C(C)C)C(=O)OCc1ccccc1 (stereo partly drawn) | 5.38% | 25% | -105.92%
12 | CC(=O)O[C@H]1C[C@@]2(C)C(C[C@@H](O)C3[C@@]4(C)CC[C@@H](OC(=O)C(C)N)[C@@H](C)C4CC[C@@]32C)/C1=C(\CCC=C(C)C)C(=O)OCc1ccccc1 (stereo partly drawn) | 8.77% | 16.1% | 90.52%
13 | CC(=O)O[C@H]1C[C@@]2(C)C(CC(=O)C3[C@@]4(C)CC[C@@H](OC(=O)CCCCO[N+](=O)[O-])[C@@H](C)C4CC[C@@]32C)/C1=C(\CCC=C(C)C)C(=O)OCc1ccccc1 (stereo partly drawn) | 10.79% | -1.47% | -85.18%
14 | CC(=O)O[C@H]1C[C@@]2(C)C(C[C@@H](O)C3[C@@]4(C)CC[C@@H](O)[C@@H](C)C4CC[C@@]32C)/C1=C(\CCC=C(C)C)C(=O)On1nnc2ccccc21 (stereo partly drawn) | -4.91% | 3.88% | -40.31%
15 | CC(=O)O[C@H]1C[C@@]2(C)C(C[C@@H](O)C3[C@@]4(C)CC[C@@H](OC(=O)CCCCO[N+](=O)[O-])[C@@H](C)C4CC[C@@]32C)/C1=C(\CCC=C(C)C)C(=O)OCc1ccccc1 (stereo partly drawn) | 6.42% | -3.76% | -91.73%
16 | CC(=O)O[C@H]1C[C@@]2(C)C(C[C@@H](O)C3[C@@]4(C)CC[C@@H](OC(=O)c5ccccc5C(=O)Oc5ccc(CCO[N+](=O)[O-])cc5)[C@@H](C)C4CC[C@@]32C)/C1=C(\CCC=C(C)C)C(=O)OCc1ccccc1 (stereo partly drawn) | 0.97% | -5.71% | -72.43%

— ChEMBL document CHEMBL4513152, “CO-ADD screening of Yantai University (China) compounds”
